Compounds with a hit are over-represented: about 4.5% of the library has one in this group of screens.
hcDAF-12 act – H. contortus DAF-12 nuclear receptor activators, primary screen, cell-based, luminescence, HEK293, lit1-tk-luc reporter. HEK293 hcDAF-12 lit1-tk-luc reporter; 0% DMSO, 100% Δ7-dafachronic acid. activation, % at 6.8 µM. 1.4% of 370,000 active. AID 652067, 2013;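 active = activation above the mean of all tested compounds plus 3 SD, cut at about 5.5% in these data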
DAX1 inh-1 – DAX1 (NR0B1) inhibitors, primary screen, cell-based, HEK293, Gal4-DAX1, luciferase luminescence. 0.99% of 340,000 active. inhibition, % at 6.75 µM. AID 504766, 2011. HEK293 Gal4-DAX1 luciferase reporter;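 active = inhibition above the mean over all tested compounds plus 3 SD, cut at about 4.2% in these data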;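 note: inhibition shows as a rise in luminescence from relieved DAX1 repression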
Target sequence (P51843 207-470 limits assumed): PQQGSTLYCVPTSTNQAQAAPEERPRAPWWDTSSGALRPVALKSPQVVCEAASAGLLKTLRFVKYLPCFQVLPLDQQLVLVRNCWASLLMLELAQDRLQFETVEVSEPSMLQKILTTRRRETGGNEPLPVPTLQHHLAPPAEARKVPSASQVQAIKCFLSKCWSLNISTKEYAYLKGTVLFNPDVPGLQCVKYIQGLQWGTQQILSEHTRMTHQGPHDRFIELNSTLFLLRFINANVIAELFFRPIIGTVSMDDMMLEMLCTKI
DAX1 inh-2 – DAX1 (NR0B1) inhibitors on StAR promoter, primary screen, cell-based, luminescence, SF-1 (NR5A1), full-length DAX-1 | HEK293T StAR-luciferase reporter, SF-1/DAX-1 repression relief | 1.1% of 370,000 active | inhibition, % at 6.8 µM;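 active = inhibition above the mean over all tested compounds plus 3 SD, cut at about 3.6% in these data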;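 note: higher inhibition means more luminescence from relief of DAX-1 repression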
ssDAF-12 act – S. stercoralis DAF-12 nuclear receptor activators, primary screen, cell-based, luminescence, HEK293, GRIP1 co-expression, lit1-tk-luc | Nuclear hormone receptor DAF-12 (Strongyloides stercoralis) | AID 652126, 2013 | HEK293 ssDAF-12/GRIP1 lit1-tk-luc reporter; % of 3 µM dafachronic acid response | activation, % at 6.8 µM | 1% of 370,000 active;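 active = activation above the mean over all tested compounds plus 3 SD, cut at about 0.9% in these data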
GAA850 FXN act – FXN promoter activators, primary screen, cell-based, luciferase luminescence, HEK293 lucGAA850 | AID 540364, 2011 | activation, % at 6 µM | 0.56% of 360,000 active | HEK293 lucGAA850 FXN promoter luciferase reporter, 24 h; percent of 10 µM SAHA response;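 active = activation above the average of all compounds screened plus 3 SD, cutoff fixed separately per campaign, cut at about 7.5% in these data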
hgDAF-12 ag – H. glycines DAF-12 receptor agonists, primary screen, cell-based, luminescence, HEK293, GAL4 fusion, UAS-luciferase; HEK293 GAL4-hgDAF12 UAS-luciferase reporter, agonist luminescence; normalized to butyrate control; activation, % at 6.8 µM; 1.8% of 370,000 active; Nuclear hormone receptor DAF-12 (Heterodera glycines), GAL4 fusion;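 active = activation above a cutoff set at the mean of all screened compounds plus 3 SD, cut at about 10% in these data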
Hits are given with their value; ! = not active in a repeat.

Screening O=C(NCCc1ccccc1)c1cnc2sccn2c1=O returned hcDAF-12 act inactive, DAX1 inh-1 inactive, DAX1 inh-2 inactive, ssDAF-12 act inactive, GAA850 FXN act inactive and hgDAF-12 ag 11.
Screening CCCn1c(=O)c2c(nc(Br)n2CCC)n(C)c1=O returned hcDAF-12 act inactive, DAX1 inh-1 inactive, DAX1 inh-2 inactive, ssDAF-12 act inactive, GAA850 FXN act inactive and hgDAF-12 ag inactive.
For COC(=O)c1c(-c2ccc(OC)cc2)sc2ccc(OC)cc12 the results were hcDAF-12 act inactive, DAX1 inh-1 inactive, DAX1 inh-2 inactive, ssDAF-12 act 1.6, GAA850 FXN act inactive and hgDAF-12 ag inactive.
For O=[N+]([O-])c1ccc(C=CC=Cc2ccccc2)cc1 the results were hcDAF-12 act inactive, DAX1 inh-1 inactive, DAX1 inh-2 inactive, ssDAF-12 act inactive, GAA850 FXN act inactive and hgDAF-12 ag inactive.
Screening COC(=O)c1sccc1OCc1cccc(OC)c1 returned hcDAF-12 act inactive, DAX1 inh-1 inactive, DAX1 inh-2 inactive, ssDAF-12 act inactive, GAA850 FXN act inactive and hgDAF-12 ag inactive.
For CC(C)(C)SCCNC(=O)/C=C/c1ccc(F)cc1 the results were hcDAF-12 act inactive, DAX1 inh-1 inactive, DAX1 inh-2 inactive, ssDAF-12 act 1.4, GAA850 FXN act inactive and hgDAF-12 ag inactive.
`Cc1cc(-c2ccc(C)c(S(=O)(=O)NCC3CCN(Cc4ccccc4F)CC3)c2)on1` gave hcDAF-12 act inactive, DAX1 inh-1 inactive, DAX1 inh-2 inactive, ssDAF-12 act inactive, GAA850 FXN act inactive and hgDAF-12 ag inactive.
For Nc1nc(Nc2ccc(Cl)cc2)nc(NCCO)c1[N+](=O)[O-] the results were hcDAF-12 act inactive, DAX1 inh-2 inactive, ssDAF-12 act inactive, GAA850 FXN act inactive and hgDAF-12 ag inactive.
For Cc1nc(Nc2ccccc2)sc1C the results were hcDAF-12 act inactive, DAX1 inh-1 7.2, DAX1 inh-2 inactive, ssDAF-12 act inactive, GAA850 FXN act inactive and hgDAF-12 ag inactive.
COc1ccc(NC(=O)N(CCc2c(C)[nH]c3ccccc23)Cc2cccs2)cc1OC was read as hcDAF-12 act inactive, DAX1 inh-2 inactive, ssDAF-12 act inactive and hgDAF-12 ag inactive.
`COc1ccc(CN(C)C(C#Cc2ccccc2)Cc2ccccc2)c(OC)c1` (stereo not drawn) gave hcDAF-12 act inactive, DAX1 inh-2 inactive, ssDAF-12 act inactive and hgDAF-12 ag inactive.
Screening O=C(c1ccccc1)c1ccc2ccccc2c1 returned hcDAF-12 act inactive, DAX1 inh-1 5.3, DAX1 inh-2 inactive, ssDAF-12 act inactive, GAA850 FXN act inactive and hgDAF-12 ag inactive.
`COC(=O)c1c(NC(=O)C2CCCCC2C(=O)O)sc2c1CCCCC2` (stereo not drawn) gave hcDAF-12 act inactive, DAX1 inh-1 4.9, DAX1 inh-2 inactive, ssDAF-12 act inactive, GAA850 FXN act inactive and hgDAF-12 ag inactive.
COc1ccc(-c2nnc(SCc3cccc(C)c3)n2N)cc1 was read as hcDAF-12 act inactive, DAX1 inh-1 inactive, DAX1 inh-2 inactive, ssDAF-12 act inactive, GAA850 FXN act inactive and hgDAF-12 ag inactive.
Screening Cc1ccc2nc(-c3cccc(Cl)c3)c(Cc3ccccc3)n2c1 returned hcDAF-12 act inactive, DAX1 inh-2 4.2, ssDAF-12 act inactive and hgDAF-12 ag 12.
For O=C(Nc1ccc(Cl)cc1)c1cccs1 the results were hcDAF-12 act inactive, DAX1 inh-1 inactive, DAX1 inh-2 inactive, ssDAF-12 act inactive, GAA850 FXN act inactive and hgDAF-12 ag 12.
C=CCN1[C@@H](CC(C)C)COc2cc(F)ccc2S1(=O)=O was read as hcDAF-12 act inactive, DAX1 inh-2 inactive, ssDAF-12 act inactive and hgDAF-12 ag inactive.
CC(Sc1nc2ccccc2s1)C(=O)N1CCOCC1 (stereo not drawn) was read as hcDAF-12 act inactive, DAX1 inh-1 inactive, DAX1 inh-2 inactive, ssDAF-12 act 1.2, GAA850 FXN act inactive and hgDAF-12 ag inactive.
O=C(Cn1cnc2ccccc2c1=O)c1ccc(Cl)cc1 was read as hcDAF-12 act inactive, DAX1 inh-1 inactive, DAX1 inh-2 inactive, ssDAF-12 act inactive, GAA850 FXN act inactive and hgDAF-12 ag 11.
O=C(COC(=O)c1ccccc1-n1cnnn1)c1ccc(F)c(F)c1 was read as hcDAF-12 act inactive, DAX1 inh-1 inactive, DAX1 inh-2 4.0, ssDAF-12 act 0.9, GAA850 FXN act inactive and hgDAF-12 ag inactive.
For O=C(NC1CCCC1)C(c1ccc(F)cc1)N(C(=O)c1csnn1)C1CCCC1 (stereo not drawn) the results were hcDAF-12 act inactive, DAX1 inh-1 5.9, DAX1 inh-2 inactive, ssDAF-12 act inactive, GAA850 FXN act inactive and hgDAF-12 ag inactive.
`CCc1cccc2c(SCC(=O)NCC3CCCO3)nc(-c3ccc(F)cc3)nc12` (stereo not drawn) gave hcDAF-12 act inactive, DAX1 inh-1 inactive, DAX1 inh-2 inactive, ssDAF-12 act inactive, GAA850 FXN act inactive and hgDAF-12 ag inactive.
`CCOC(=O)C1CCN(C(=O)c2cc3c(=O)n4cccc(C)c4nc3s2)CC1` gave hcDAF-12 act 6.5, DAX1 inh-1 inactive, DAX1 inh-2 inactive, ssDAF-12 act inactive, GAA850 FXN act inactive and hgDAF-12 ag inactive.
For Cc1ccc(C(=O)OCc2cc(=O)n3ccsc3n2)s1 the results were hcDAF-12 act inactive, DAX1 inh-1 inactive, DAX1 inh-2 inactive, ssDAF-12 act inactive, GAA850 FXN act inactive and hgDAF-12 ag inactive.
For Cc1ccc(S(=O)(=O)Nc2nc3ccccc3nc2NCc2ccco2)cc1 the results were hcDAF-12 act inactive, DAX1 inh-1 inactive, DAX1 inh-2 inactive, ssDAF-12 act 1.4, GAA850 FXN act inactive and hgDAF-12 ag inactive.
`COc1cc(OC)cc(C(=O)NCCN2C(=O)C3C4C=CC(C4)C3C2=O)c1` (stereo not drawn) gave hcDAF-12 act inactive, DAX1 inh-2 inactive, ssDAF-12 act inactive and hgDAF-12 ag inactive.
Screening CCOC(=O)C1(CC2CC2)CCN(C(=O)c2ocnc2C)CC1 returned hcDAF-12 act inactive, DAX1 inh-1 4.3, DAX1 inh-2 inactive, ssDAF-12 act inactive, GAA850 FXN act inactive and hgDAF-12 ag inactive.
For Fc1ccc2nc(N3CCOCC3)sc2c1 the results were hcDAF-12 act inactive, DAX1 inh-1 inactive, DAX1 inh-2 inactive, ssDAF-12 act inactive, GAA850 FXN act inactive and hgDAF-12 ag 11.7.
For COc1cc(C(=O)Nc2c(C(=O)O)[nH]c3ccccc23)cc(OC)c1OC the results were hcDAF-12 act 6.1, DAX1 inh-1 inactive, DAX1 inh-2 inactive, ssDAF-12 act inactive, GAA850 FXN act inactive and hgDAF-12 ag inactive.
